Measles CPE: protection of cells from measles virus; Measles virus-infected cells, CPE protection, absorbance; protection (pct of control), % at 4 µM; 140,000 compounds, 1.5% hits; AID 841; in the data active means protection mostly above about 24%, no sharp cut-off; inactive means mostly below about 26%
CYP2C19 act: activators of human cytochrome P450 2C19 | recombinant CYP2C19, luciferin-H EGE luminescence; hits give high values; 0 = fully inhibited enzyme, 1 = untreated enzyme | activation factor at 5 µM | 96,000 tested, under 10 active | AID 1025;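 active means activation factor of at least 2 at 5 µM in the primary screen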
CYP2C9 inh: inhibitors of human CYP2C9; CYP2C9 Supersomes, luciferin-H conversion, luminescence; P11712; 96,000 compounds, 20% hits; inhibition, % at 5 µM;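 active means blocking of liver enzyme CYP2C9 beyond about 50% at 5 µM, limit read from the data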
Target sequence (P11712 whole entry, looked up): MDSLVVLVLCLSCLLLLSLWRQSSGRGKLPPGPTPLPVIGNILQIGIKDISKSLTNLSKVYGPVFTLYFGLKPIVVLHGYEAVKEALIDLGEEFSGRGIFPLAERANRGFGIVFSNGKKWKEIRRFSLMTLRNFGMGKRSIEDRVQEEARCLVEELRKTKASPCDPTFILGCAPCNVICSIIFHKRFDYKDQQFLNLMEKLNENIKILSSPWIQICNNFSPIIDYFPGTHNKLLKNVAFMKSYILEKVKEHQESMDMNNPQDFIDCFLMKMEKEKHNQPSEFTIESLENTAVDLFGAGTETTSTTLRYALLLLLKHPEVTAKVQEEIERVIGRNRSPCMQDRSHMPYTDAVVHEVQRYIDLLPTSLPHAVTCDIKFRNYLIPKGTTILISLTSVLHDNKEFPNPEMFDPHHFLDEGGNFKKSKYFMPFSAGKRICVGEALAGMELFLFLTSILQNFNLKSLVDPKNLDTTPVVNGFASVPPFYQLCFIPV
CYP2C19 inhib: inhibitors of human CYP2C19; CYP2C19 Supersomes, luciferin-H EGE luminescence, 30 min; inhibition, % at 5 µM; 96,000 compounds, 21% hits;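 active means CYP2C19 inhibition above a set limit at 5 µM in the primary screen, cut at about 50% in these data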
CYP2C9 activ: CYP2C9 (human) activation. P11712. recombinant CYP2C9, luciferin-H conversion, luminescence; hits give high values; factor 1 = untreated enzyme, 0 = blocked. activation factor at 5 µM. 96,000 compounds, 1.4% hits;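 active means activation factor of 2 or more for CYP2C9 at a 5 µM dose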
Each line names hits and unclear results; the compound was inactive in the other large screens. Only some compounds are listed: those with a hit (about 22% of all), similar ones and a draw of the others.

COC(=O)/C(=N/Nc1ccccc1C)Sc1nnc(C(O)c2ccccc2)n1-c1ccccc1 (configuration not stated)	none (no result: CYP2C19 act, CYP2C9 inh, CYP2C19 inhib, CYP2C9 activ)
CCOC(=O)c1c(C)c(C(=O)N2CCc3ccccc3C2)c(C)n1CC	CYP2C19 inhib 85.6
COc1ccc(NC(=O)COc2ccc(C(=O)NC3CCCc4ccccc43)cc2OC)cc1 (configuration not stated)	none (no result: CYP2C19 act, CYP2C9 inh, CYP2C19 inhib, CYP2C9 activ)
Cc1ccc(-c2nnc(SCC(=O)N3CCCC3)o2)cc1	none
CCc1cc(-c2[nH]ncc2-c2ccc3c(c2)OCO3)c(O)cc1O	Measles CPE 84.3, CYP2C9 inh 98.6, CYP2C19 inhib 99.6
CC(=O)N1c2c(ccc3ccccc23)C(C)CC12CCCCC2 (configuration not stated)	CYP2C9 inh 93, CYP2C19 inhib 98
CCOC(=O)C1Cc2ccccc2C(=O)O1 (configuration not stated)	none
CCCCc1cc(=O)oc2cc(C)c(CN3CCCC3)c(O)c12	CYP2C9 inh 58
C=CCNc1nc2c(c(=O)[nH]c(=O)n2C)n1CCCCC	none
CCOc1ccccc1NC(=O)CSC1=C(C#N)C(c2ccco2)C(C(=O)Nc2nc3ccccc3s2)=C(C)N1 (configuration not stated)	none (no result: CYP2C19 act, CYP2C9 inh, CYP2C19 inhib, CYP2C9 activ)
CCC(CC)C(=O)Nc1cccc(C(=O)Nc2ccc3c(c2)OCO3)c1	CYP2C9 inh 87.8, CYP2C19 inhib 84.0
COc1ccc(CC(=O)NC(=S)Nc2ccc(S(N)(=O)=O)cc2)cc1	none (no result: CYP2C19 act, CYP2C9 inh, CYP2C19 inhib, CYP2C9 activ)
CNC(=O)N(C1=NCCCCC1)c1ccc(Br)cc1	none (no result: CYP2C19 act, CYP2C9 inh, CYP2C19 inhib, CYP2C9 activ)
CCCS(=O)(=O)N1CCCC(C(=O)NCCCOC(C)C)C1 (configuration not stated)	none
O=C(Nc1cccc(S(=O)(=O)NC2=NCCCCC2)c1)c1cc(-c2ccccc2Cl)nc2ccccc12	none (no result: CYP2C19 act, CYP2C9 inh, CYP2C19 inhib, CYP2C9 activ)
Cc1coc2c(C)c3oc(=O)c4c(c3cc12)CCCC4	none (no result: Measles CPE)
CC1=C(C(=O)Nc2ccccc2)C(c2ccco2)C(C#N)=C(SCC(=O)Nc2cccc(C)c2C)N1 (configuration not stated)	CYP2C9 inh 72, CYP2C19 inhib 72
COc1ccc(OC)c2[nH]c(=O)c(CCNS(=O)(=O)c3ccc(Cl)cc3)cc12	CYP2C9 inh 84
CCOC(=O)CN1C(=O)C(Sc2n[nH]c(-c3cccc(C)c3)n2)CCc2ccccc21 (configuration not stated)	CYP2C9 inh 85, CYP2C19 inhib 57
CCCCNS(=O)(=O)c1ccc(OCC(=O)OC)cc1	none (no result: CYP2C19 act, CYP2C9 inh, CYP2C19 inhib, CYP2C9 activ)
CC1CCc2nn(CC(=O)NC3CCCC(C)C3C)cc2C1 (configuration not stated)	none
CC(C)CC(c1nnnn1CC1CCCO1)N1CCN(c2nc3ccccc3s2)CC1 (configuration not stated)	none
COc1cc(/C=C2/SC(=O)N(Cc3ccccc3)C2=O)ccc1OCc1ccncc1	CYP2C9 inh 82.3, CYP2C19 inhib 79.6
O=C(c1ccccc1)n1c(=S)nc2ccccn21	CYP2C19 inhib 79 (no result: Measles CPE)
COc1ccc(-n2cnc3c(cnn3CCC#N)c2=N)cc1	CYP2C19 inhib 77
CCn1c(-c2ccsc2)nc2c1c(=O)[nH]c(=O)n2Cc1ccccc1	CYP2C19 inhib 52
CCc1cccc(NC(=O)Cc2cn(C)c3ccccc23)c1	CYP2C9 activ 2.8
C(=N\c1nccs1)/Nc1nccs1	none
CCOc1c2ccc(C(=O)NCC34CC5CC(CC(C5)C3)C4)cc2nn1CC	none
COc1cc(C2C3=C(CC(C)(C)CC3=O)OC(N)=C2[N+](=O)[O-])ccc1O (configuration not stated)	none (no result: CYP2C19 act, CYP2C9 inh, CYP2C19 inhib, CYP2C9 activ)
CCOC(=O)Cc1csc(/N=C/c2c(O)n(-c3ccc(C)cc3C)c(=O)c3ccccc23)n1	none (no result: CYP2C19 act, CYP2C9 inh, CYP2C19 inhib, CYP2C9 activ)
Clc1ccc(CN2C3=NCCN3c3ccccc32)cc1	none
CC(=O)Nc1ccc(S(=O)(=O)NNC(=O)c2cccc3ccccc23)cc1	CYP2C9 inh 62
Cc1cc(SC(C)C(=O)Nc2ncc(Cl)cc2Cl)nc2ccccc12 (configuration not stated)	Measles CPE 26 (no result: CYP2C19 act, CYP2C9 inh, CYP2C19 inhib, CYP2C9 activ)
COC(=O)c1sc(N)c(C(=O)OC)c1COC(=O)CNS(=O)(=O)c1ccc(C)c(C)c1	none (no result: CYP2C19 act, CYP2C9 inh, CYP2C19 inhib, CYP2C9 activ)
COc1ccc(OC)c(-c2csc3nnc(SCC(=O)Nc4ccc(NC(C)=O)cc4)n23)c1	CYP2C9 inh 52.8
CC(=O)N1CCc2cc(NS(=O)(=O)c3cccs3)ccc21	CYP2C9 inh 89, CYP2C19 inhib 62
O=C(O)c1ccc(Sc2nnnn2-c2ccccc2)c([N+](=O)[O-])c1	none
O=C(Nc1cccc(F)c1)c1ccc2c(c1)OCO2	CYP2C9 inh 50.1, CYP2C19 inhib 93.9
CCOc1ccc(-c2nc(CSCC(=O)N3CCN(c4cccc(OC)c4)CC3)c(C)o2)cc1	CYP2C9 inh 94, CYP2C19 inhib 83
O=C(COc1c(Cl)cc(Cl)cc1Cl)c1ccc(Cl)cc1	none (no result: CYP2C19 act, CYP2C9 inh, CYP2C19 inhib, CYP2C9 activ)
O=C(CN1CCC(C(=O)c2ccc(Cl)cc2)CC1)Nc1ccc2c(c1)OCCO2	CYP2C9 inh 58.0 (no result: Measles CPE)
CCOc1ccc(-n2ccnc2SCC(=O)N2CCCc3ccccc32)cc1	none (no result: CYP2C19 act, CYP2C9 inh, CYP2C19 inhib, CYP2C9 activ)
Cn1nnnc1SCc1ccc(F)cc1	CYP2C19 inhib 56
CC(C)(C)S(=O)(=O)c1ccccc1C(=O)O	none
O=C(COc1ccc(Cl)cc1)NCc1nnc(SCC(=O)N2CCCc3ccccc32)o1	none
COc1ccc(C2CC(=O)Nc3ccccc3S2(=O)=O)cc1OC (configuration not stated)	none
CC(C)CC(=O)NCCNC(=O)c1cc(OCC(F)(F)F)ccc1OCC(F)(F)F	CYP2C9 inh 87.2
Cc1ccc(C(=O)Nc2c3c(nn2C(C)(C)C)CS(=O)(=O)C3)cc1C	CYP2C19 inhib 99
CCOCCCNC(=O)C(c1ccc(C)cc1)N(Cc1cccs1)C(=O)CNC(C)=O (configuration not stated)	none (no result: CYP2C19 act, CYP2C9 inh, CYP2C19 inhib, CYP2C9 activ)
O=C1OCC2=C1C(c1ccc3c(c1)OCO3)Sc1ccccc1N2 (configuration not stated)	CYP2C9 inh 70, CYP2C19 inhib 96
COc1cc(NC(=O)Cn2nc(C(F)(F)F)c3c2CCCC3)cc(OC)c1OC	none
CCOC(=O)c1[nH]c2ccc(F)cc2c1NC(=O)C(C)N1CCc2cc(OC)c(OC)cc2C1 (configuration not stated)	CYP2C9 inh 98, CYP2C19 inhib 91
c1ccc(Oc2cccc(CN3CCOCC3)c2)cc1	CYP2C19 inhib 77
O=S(=O)(Nc1ccc(-c2cn3ccsc3n2)cc1)c1ccc2c(c1)OCCO2	CYP2C9 inh 91, CYP2C19 inhib 76
CC(C)NC(=O)CSc1nc2ccccc2n1CC(=O)N1CCc2ccccc21	CYP2C9 inh 95, CYP2C19 inhib 72
Cc1nn(C)c(C)c1CN(C)C(=O)CCCC(=O)O	none (no result: CYP2C19 act, CYP2C9 inh, CYP2C19 inhib, CYP2C9 activ)
c1ccc(C(c2nnnn2Cc2cccs2)N2CCN(C3CCCC3)CC2)cc1 (configuration not stated)	none
O=C(OCn1ncc(Br)c(Br)c1=O)c1c(F)cccc1F	CYP2C19 inhib 83.3
CC(C)C(=O)NC(Nc1ccc(S(N)(=O)=O)cc1)C(Cl)(Cl)Cl (configuration not stated)	none (no result: CYP2C19 act, CYP2C9 inh, CYP2C19 inhib, CYP2C9 activ)
Oc1c(C(c2cccs2)N2CCN(c3ccccc3)CC2)sc2ncnn12 (configuration not stated)	none (no result: CYP2C19 act, CYP2C9 inh, CYP2C19 inhib, CYP2C9 activ)
CC(C)(C)OC(=O)N1CCC[C@H]1c1nnc(SCc2ccc(Cl)cc2Cl)o1	none
CN(C)S(=O)(=O)c1ccc(NS(=O)(=O)/C=C/c2ccccc2)cc1	Measles CPE 44, CYP2C9 inh 91, CYP2C19 inhib 70
C=CCSc1nnc(-c2c[nH]c3ccccc23)n1CCOC	none
CCOC(=O)N1CCN(C(=O)c2cc3c(s2)-c2ccccc2OC3)CC1	CYP2C9 inh 54
O=C1CC(N2CCCCC2)C(=O)N1c1ccccc1 (configuration not stated)	none (no result: CYP2C19 act, CYP2C9 inh, CYP2C19 inhib, CYP2C9 activ)
Cc1onc(-c2ccccc2Cl)c1C(=O)NCC(=O)O	none

High-throughput results (PubChem BioAssay)
